Compounds without any hit were thinned out: in the full panel of roughly 83,000, 20% have a hit.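 Negative percent growth values reflect cell death: -40 means 40% of the cells present at the start died, and -100 means all died.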 Activity calls are given as the source filed them. How the source made its calls: active means growth percent below 10; inactive means the rest.

This test has as its system UO-31 renal. Briefly: NCI-60 one-dose screen, 48 h (100 = growth as untreated, 0 = no growth, -100 = all killed). To be noted: 10 µM unless noted.
For `O=C1C(Cl)=C(NCCCCCCNC2=C(Cl)C(=O)c3ccccc3C2=O)C(=O)c2ccccc21`, the growth was 83.9% (inactive).

With `CCCC/C=C/[C@@H]1C[C@H]1CCO`, the growth was 87% (inactive).

Regarding `C=C(C)[C@@H]1CC[C@]2(CO)CC[C@]3(C)[C@H](CC[C@@H]4[C@@]5(C)CC[C@H](NCO)C(C)(C)[C@@H]5CC[C@]43C)[C@@H]12`, the growth is -99.2% (active).

Take `Cc1cccc(/C=C/c2c(C(=O)/C=C/c3ccccc3)c(C)nc3ccccc23)c1`: the growth is -94.2% (active).

Consider `Cc1ccc(-c2nc(N3CCCNCC3)c3oc(-c4ccc(C)cc4)nc3n2)cc1`, for which the growth was 62.6% (inactive).

As for `Cc1sc2nc(NCCc3c[nH]c4ccc(Cl)cc34)[nH]c(=O)c2c1C`, the growth was 18.6% (inactive).

Take `COc1ccc(OC)c(Nc2nnc(-c3ccc(O)c(OC)c3)o2)c1`: the growth was 20.3% (inactive).

Take `COc1ccccc1NC(=O)N=Nc1c(O)[nH]c2ccccc12`: the growth was 58.7% (inactive).

Regarding `Nc1nc2ccccc2c2c1S(=O)(=O)c1ccc(Cl)cc1C2=O`, the growth was -15.2% (active).

As for `Nc1n[nH]c2cccc(C#Cc3cccc(C(=O)Nc4cc(C(F)(F)F)cc(C(F)(F)F)c4)c3)c12`, the growth was 42.5% (inactive).

For `CS(=O)(=O)Nc1cc(-c2ccc3ncnc(Nc4ccc5c(cnn5Cc5ccc(F)cc5)c4)c3c2)cnc1Cl`, the growth was 46.5% (inactive).

For `Fc1cc2c(cc1Cl)N(c1ncnc3ccc(-c4ccc5n[nH]nc5c4)cc13)CC2`, the growth was 44.3% (inactive).

As for `CCN1C(=S)N(c2ccccc2)C2NC(=S)N(/N=C/C=C/c3ccccc3OC)C21` (stereo not given), the growth was 44% (inactive).

As for `O=c1c2cccc3c(N4CCCC4)ccc(c32)c2nc3ccccc3n12`, the growth was 56.2% (inactive).

With `OB1OCc2cc(/C=C/c3cccc(C(F)(F)F)c3)ccc21`, the growth is -28.6% (active).

On to `O=C(/C=C/c1ccccc1)Nc1ncc(Cc2ccccc2Cl)s1`, for which the growth was 39.2% (inactive).

On to `CN(C)CCNC(=O)c1ccc(-c2nc3ccc4[nH]ncc4c3c3c2C2CCC3C2)cc1` (stereo not given), for which the growth was 8.05% (active).

With `COC12C=C/C(=C(/C(=O)OCc3ccncc3)C(=O)CCCCCCCCC3(OC)C=C/C(=C(/C(=O)OCc4ccncc4)C(=O)CCCCCCCC1)O3)O2`, the growth is -70.9% (active).

With `O=C(/C=C/c1cccc(Cl)c1)c1cccc(OCCCOc2cccc(C(=O)/C=C/c3cccc(Cl)c3)c2)c1`, the growth is 66.8% (inactive).

In the case of `CCn1c(SCC(=O)N/N=C(\C)c2ccc(Cl)cc2)nc2c1c(=O)n(C)c(=O)n2C`, the growth is 80.8% (inactive).

For the molecule `Cc1ccc(C[P+](c2ccccc2)(c2ccccc2)c2ccccc2)cc1`, the growth was 88.1% (inactive).

For the molecule `Clc1ccc2c(NC3CCC(N4CCOCC4)CC3)ccnc2c1` (stereo not given), the growth is 75.3% (inactive).

As to `Cc1ccc(C2=Nc3c(N)ncnc3NC(c3cccc(Nc4ccnc5cc(C(F)(F)F)ccc45)c3)C2)cc1` (stereo not given), the growth was 26.4% (inactive).

As for `COc1ccc(-c2noc(C(=O)O)c2-c2cc(OC)c(OC)c(OC)c2)cc1`, the growth is 38.8% (inactive).

As to `CCOC(=O)c1nn(-c2ccc(S(N)(=O)=O)cc2)c2nc(C)cc(=O)n12`, the growth is 86.1% (inactive).

As to `CCSC(SCC)c1ccc(Cl)cc1`, the growth was 92.5% (inactive).

With `CSc1nc2ccccc2cc1/C=C1/C=C(c2ccccc2)NC1=O`, the growth was 91.9% (inactive).

For `COC1/C=C/OC2(C)Oc3c(C)c(O)c4c(O)c(c(/C=N/Nc5ccc([N+](=O)[O-])cc5[N+](=O)[O-])c(O)c4c3C2=O)NC(=O)C(C)=C/C=C/C(C)C(O)C(C)C(O)C(C)C(OC(C)=O)C1C` (stereo not given), the growth is 70.2% (inactive).

In the case of `O=C1C(Cl)=C(Nc2ccc(S(=O)(=O)N3CCOCC3)cc2)C(=O)c2ccccc21`, the growth is 52.8% (inactive).

Turning to `c1csc(-c2ccc(CNc3c4ccccc4nc4ccccc34)cc2)c1`, the growth is 27.9% (inactive).

In the case of `Nc1ncc(-c2ccc3ncnc(Nc4cccc(Cl)c4)c3c2)cn1`, the growth is 26.2% (inactive).

Take `CCOC(=O)C#Cc1c(C(=O)OCC)nnn1Cc1ccc([N+](=O)[O-])cc1`: the growth is 4.18% (active).

Take `O=C(CSc1nc2ccc([N+](=O)[O-])cc2[nH]1)Nc1ccc([N+](=O)[O-])cc1`: the growth is 9.43% (active).

For `CC(C)(Sc1cc(C(C)(C)C)c(OC(=O)CCCC(=O)O)c(C(C)(C)C)c1)Sc1cc(C(C)(C)C)c(OC(=O)CCCC(=O)O)c(C(C)(C)C)c1`, the growth was 37.9% (inactive).

As to `O=C(N(c1ccccc1)c1ccccc1)n1cc(I)c2nc(Cl)nc(Cl)c21`, the growth is 54.4% (inactive).

Take `NC(=O)CSc1oc(-c2ccccc2)nc1S(=O)(=O)c1ccc(Br)cc1`: the growth is 59.7% (inactive).

Take `COc1ccc(/C=C/C(=O)c2cc3c(N)c(C(=O)Nc4cccc5ccccc45)sc3nc2C)cc1`: the growth is 62.7% (inactive).

As to `Nc1ncnc2c1c(-c1cccc(Cl)c1)nn2CC(=O)N1CCOCC1`, the growth was 80.7% (inactive).

As to `CC(=O)O[C@H]1CC2CCC3C(CC[C@@]4(C)C3C[C@H]([N+]3(C)CCCCC3)[C@@H]4OC(C)=O)[C@@]2(C)C[C@@H]1N1CCCCC1` (stereo not given in full), the growth is 83.3% (inactive).

`c1ccc(Cn2cc3c(c2)-c2oncc2CC3)cc1`: the growth was 41.6% (inactive).

For the origin of these results see PubChem BioAssay (NCI).
